Results taken from PubChem BioAssay AID1159580 (chemical genetic matrix, 2015).
Among all 5,500 compounds or so, about 2,000 (36%) were called active. Not shown: some 18% with an inconclusive outcome. Cut-off read from the data, not from the text of the source: active = normalized growth mostly below about 0.91 (no sharp cut-off); inconclusive = no clear call, values can overlap the other calls; inactive = mostly above about 0.92. This is one part of the list.

Assay: chemical genetic growth profiling, strain panel (AID 1159580);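 note: tested at 20 µM; growth read once vehicle control cultures reached saturation at 30 °C; 1 = growth at the plate median or of vehicle wells; lower values mean less growth of the strain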
Settings: growth OD

Measured: normalized growth

NC(Cn1ccc(=O)c(O)c1)C(=O)O (configuration not stated)
inactive: S. cerevisiae deletion strains, locus YJR075W, strain HOC1, stronger effect = lower value 1.01 | S. cerevisiae deletion strains, locus YKL009W, strain mrt4, stronger effect = lower value 1.01 | S. cerevisiae deletion strains, locus YKL068W, stronger effect = lower value 0.993 | S. cerevisiae deletion strains, locus YKL085W, strain MDH1 (second series), stronger effect = lower value 0.993 | S. cerevisiae deletion strains, locus YKL085W, strain MDH1, stronger effect = lower value 0.993 | S. cerevisiae deletion strains, locus YKL160W, strain elf1, stronger effect = lower value 1.04 | S. cerevisiae deletion strains, locus YKL190W, strain CNB1, stronger effect = lower value 1.01 | S. cerevisiae deletion strains, locus YKR001C, strain vps1, stronger effect = lower value 0.991 | S. cerevisiae deletion strains, locus YKR026C, strain gcn3, stronger effect = lower value 1.03 | S. cerevisiae deletion strains, locus YKR091W, strain srl3, stronger effect = lower value 1.01 | S. cerevisiae deletion strains, locus YLL001W, strain dnm1, stronger effect = lower value 0.981 | S. cerevisiae deletion strains, locus YLL026W, stronger effect = lower value 1.01 | S. cerevisiae deletion strains, locus YLL041C, strain sdh2, stronger effect = lower value 1.01 | S. cerevisiae deletion strains, locus YLR027C, strain aat2, stronger effect = lower value 1.01 | S. cerevisiae deletion strains, locus YLR039C, strain RIC1, stronger effect = lower value 1.04 | S. cerevisiae deletion strains, locus YLR058C, strain SHM2, stronger effect = lower value 1.01 | S. cerevisiae deletion strains, locus YLR102C, strain apc9, stronger effect = lower value 0.988 | S. cerevisiae deletion strains, locus YLR113W, strain HOG1, stronger effect = lower value 1.03 | S. cerevisiae deletion strains, locus YLR221C, strain rsa3, stronger effect = lower value 1 | S. cerevisiae deletion strains, locus YLR258W, strain gsy2, stronger effect = lower value 1.03 | S. cerevisiae deletion strains, locus YLR262C, strain YPT6 (second series), stronger effect = lower value 0.977 | S. cerevisiae deletion strains, locus YLR262C, strain YPT6, stronger effect = lower value 1.03 | S. cerevisiae deletion strains, locus YLR268W, strain sec22, stronger effect = lower value 0.962 | S. cerevisiae deletion strains, locus YLR320W, strain mms22, stronger effect = lower value 0.981 | S. cerevisiae deletion strains, locus YLR330W, strain CHS5, stronger effect = lower value 1.01 | S. cerevisiae deletion strains, locus YLR342W, strain FKS1 (second series), stronger effect = lower value 1.06 | S. cerevisiae deletion strains, locus YLR342W, strain FKS1, stronger effect = lower value 1.03 | S. cerevisiae deletion strains, locus YLR357W, strain rsc2, stronger effect = lower value 0.986 | S. cerevisiae deletion strains, locus YLR370C, strain arc18, stronger effect = lower value 1.03 | S. cerevisiae deletion strains, locus YLR371W, strain rom2, stronger effect = lower value 0.995 | S. cerevisiae deletion strains, locus YLR384C, strain iki3, stronger effect = lower value 1.03 | S. cerevisiae deletion strains, locus YLR418C, strain cdc73, stronger effect = lower value 0.994 | S. cerevisiae deletion strains, locus YML016C, strain PPZ1, stronger effect = lower value 1.02 | S. cerevisiae deletion strains, locus YML032C, strain rad52, stronger effect = lower value 0.965 | S. cerevisiae deletion strains, locus YML120C, strain ndi1, stronger effect = lower value 1.01 | S. cerevisiae deletion strains, locus YML124C, strain tub3, stronger effect = lower value 0.995 | S. cerevisiae deletion strains, locus YMR058W, strain fet3, stronger effect = lower value 1.01 | S. cerevisiae deletion strains, locus YMR078C, strain ctf18, stronger effect = lower value 0.982 | S. cerevisiae deletion strains, locus YMR125W, strain sto1, stronger effect = lower value 1.04 | S. cerevisiae deletion strains, locus YMR129W, stronger effect = lower value 1.01 | S. cerevisiae deletion strains, locus YMR205C, strain PFK2, stronger effect = lower value 1.01 | S. cerevisiae deletion strains, locus YMR223W, strain ubp8, stronger effect = lower value 1.01 | S. cerevisiae deletion strains, locus YMR231W, strain pep5, stronger effect = lower value 1.02 | S. cerevisiae deletion strains, locus YMR263W, strain SAP30, stronger effect = lower value 1.01 | S. cerevisiae deletion strains, locus YMR307W, strain GAS1, stronger effect = lower value 1.02 | S. cerevisiae deletion strains, locus YNL067W, strain RPL9B, stronger effect = lower value 1.01 | S. cerevisiae deletion strains, locus YNL071W, strain lat1, stronger effect = lower value 1.02 | S. cerevisiae deletion strains, locus YNL128W, strain TEP1, stronger effect = lower value 1.01 | S. cerevisiae deletion strains, locus YNL153C, strain GIM3, stronger effect = lower value 1.01 | S. cerevisiae deletion strains, locus YNL183C, strain NPR1, stronger effect = lower value 0.974 | S. cerevisiae deletion strains, locus YNL209W, strain ssb2, stronger effect = lower value 1.03 | S. cerevisiae deletion strains, locus YNL233W, strain BNI4, stronger effect = lower value 1.02 | S. cerevisiae deletion strains, locus YNL248C, strain rpa49, stronger effect = lower value 1.04 | S. cerevisiae deletion strains, locus YNL250W, strain rad50, stronger effect = lower value 0.978 | S. cerevisiae deletion strains, locus YNL271C, strain bni1, stronger effect = lower value 0.984 | S. cerevisiae deletion strains, locus YNL298W, strain CLA4, stronger effect = lower value 0.987 | S. cerevisiae deletion strains, locus YNL307C, strain MCK1, stronger effect = lower value 0.997 | S. cerevisiae deletion strains, locus YNL322C, strain KRE1 (second series), stronger effect = lower value 1.02 | S. cerevisiae deletion strains, locus YNL322C, strain KRE1, stronger effect = lower value 1.01 | S. cerevisiae deletion strains, locus YNR049C, strain mso1, stronger effect = lower value 1.02 | S. cerevisiae deletion strains, locus YNR052C, strain pop2, stronger effect = lower value 0.992 | S. cerevisiae deletion strains, locus YOL006C, strain TOP1, stronger effect = lower value 1.01 | S. cerevisiae deletion strains, locus YOL012C, strain htz1 0.622 | S. cerevisiae deletion strains, locus YOL147C, strain pex11, stronger effect = lower value 0.985 | S. cerevisiae deletion strains, locus YOR001W, strain rrp6, stronger effect = lower value 0.969 | S. cerevisiae deletion strains, locus YOR061W, strain CKA2, stronger effect = lower value 1.03 | S. cerevisiae deletion strains, locus YOR069W, strain VPS5, stronger effect = lower value 1.01 | S. cerevisiae deletion strains, locus YOR070C, strain gyp1, stronger effect = lower value 1.03 | S. cerevisiae deletion strains, locus YOR080W, strain dia2, stronger effect = lower value 1.01 | S. cerevisiae deletion strains, locus YOR083W, strain WHI5, stronger effect = lower value 0.982 | S. cerevisiae deletion strains, locus YOR106W, strain vam3, stronger effect = lower value 1.02 | S. cerevisiae deletion strains, locus YOR136W, strain idh2, stronger effect = lower value 0.996 | S. cerevisiae deletion strains, locus YOR144C, strain elg1, stronger effect = lower value 0.985 | S. cerevisiae deletion strains, locus YOR184W, strain ser1, stronger effect = lower value 0.99 | S. cerevisiae deletion strains, locus YOR231W, strain MKK1, stronger effect = lower value 1.02 | S. cerevisiae deletion strains, locus YOR265W, strain rbl2, stronger effect = lower value 1.02 | S. cerevisiae deletion strains, locus YOR270C, strain vph1, stronger effect = lower value 1.07 | S. cerevisiae deletion strains, locus YOR290C, strain snf2, stronger effect = lower value 1.04 | S. cerevisiae deletion strains, locus YOR316C, strain cot1, stronger effect = lower value 0.988 | S. cerevisiae deletion strains, locus YPL051W, strain arl3, stronger effect = lower value 1.03 | S. cerevisiae deletion strains, locus YPL055C, strain LGE1, stronger effect = lower value 1.05 | S. cerevisiae deletion strains, locus YPL078C, strain atp4, stronger effect = lower value 1.05 | S. cerevisiae deletion strains, locus YPL106C, strain sse1, stronger effect = lower value 1.02 | S. cerevisiae deletion strains, locus YPL240C, strain hsp82, stronger effect = lower value 1.01 | S. cerevisiae deletion strains, locus YPL241C, strain CIN2, stronger effect = lower value 1.01 | S. cerevisiae deletion strains, locus YPL256C, strain CLN2, stronger effect = lower value 1.03 | S. cerevisiae deletion strains, locus YPR119W, strain clb2, stronger effect = lower value 0.988 | S. cerevisiae deletion strains, locus YPR141C, strain kar3, stronger effect = lower value 0.993 | S. cerevisiae deletion strains, locus YPR163C, strain tif3, stronger effect = lower value 0.987 | S. cerevisiae deletion strains, locus YPR167C, strain met16, stronger effect = lower value 0.99 | S. cerevisiae deletion strains, strain wtn01, stronger effect = lower value 0.991 | S. cerevisiae strains, strain wild type, stronger effect = lower value 1.03
